What all share (experiment): NCI-60 one-dose screen, 48 h (100 = growth as untreated, 0 = no growth, -100 = all killed)
In assay [1] the test system is SR leukemia. The conditions noted are these: 10 µM unless noted.
The subject of assay [2] is RPMI-8226 leukemia. The conditions noted are these: 10 µM.
Assay [3] concerns OVCAR-8 ovarian. The conditions noted are these: 10 µM unless noted.
Assay [4] relates to OVCAR-5 ovarian. The conditions noted are these: 10 µM unless noted.
Assay [5] has as its system OVCAR-4 ovarian. Particulars: 10 µM unless noted.
Assay [6] concerns SK-OV-3 ovarian. The conditions noted are these: 10 µM.
The test system of assay [7] is IGROV1 ovarian. Particulars: 10 µM unless noted.
The test system of assay [8] is OVCAR-3 ovarian. The conditions noted are these: 10 µM unless noted.
Assay [9] relates to HS 578T breast. Particulars: 10 µM unless noted.
The test system of assay [10] is NCI/ADR-RES ovarian. The conditions noted are these: 10 µM unless noted.

The structures appear in SMILES notation. About 83,000 compounds went through this panel and 20% of them were active in at least one assay; those are over-represented in the sample as a whole.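 96-well plates, one dose, 48 hours. Percent growth reported; active if below 10.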 Unmarked numbers belong to inactive results. Active and inactive are the calls of the source.

For twelve compounds, growth results are on record in PubChem BioAssay (NCI).

In the case of `Clc1nc(-c2ccccn2)nc2sc3c(c12)CCCCCC3`, the growth is 66.3% in assay [1]; 95.5% in [2]; 87.1% in assay [3]; 108% in assay [4]; 85.7% in [5]; 105% in [6]. Besides, the growth is 89.8% in assay [7], 108% in [8], 91.3% in assay [9] and 89.3% in assay [10].

Take `CC(=O)Nc1ccccc1-c1n[nH]c(=O)[nH]c1=O`: the growth is 107% in [1]; 103% in assay [2]; 106% in assay [3]; 96.4% in assay [4]; 93.6% in assay [5]; 99.1% in assay [6]. Besides, the growth in assay [7] is 104%; in assay [8], 113%; in [9], 77.9%; in [10], 102%.

With `COc1cc(/C=C/C(=O)C(=Cc2ccc(F)c(F)c2)C(=O)/C=C/c2ccc(O)c(OC)c2)ccc1O`, the growth in assay [1] is 18.2%; in assay [2], 19.9%; in assay [3] it was 11.1%; in assay [4], 115%; in [5], 39.3%; in [6], 94.4%. The growth in [7] was 5.44% (active); in assay [8] it was -11.9% (active); in [9], 38.4%; in [10], 57.6%.

Regarding `CC(C)OC1=C(Cl)C(=O)c2ccccc2C1=O`, the growth was 9.89% (active) in [1]; 24.5% in assay [2]; 75.9% in assay [3]; 101% in assay [4]; 71.9% in [5]; 103% in [6]. For the same compound, the growth in [7] is 99.1%; in [8], 78%; in assay [9], 81.5%; in assay [10], 87.2%.

Consider `O=[N+]([O-])c1cc2c(cc1Br)C1C(C3C2C(Cl)(Cl)C(Cl)=C(Cl)C3(Cl)Cl)C(Cl)(Cl)C(Cl)=C(Cl)C1(Cl)Cl` (stereo not given), for which the growth in assay [1] was 80.2%; in assay [2], 88.1%; in assay [3] it was 97%; in assay [4], 102%; in [5], 102%; in assay [6] it was 101%. Besides, the growth in [7] was 102%; in assay [8], 95.6%; in [9], 114%; in [10], 94%.

In the case of `COc1ccc(-n2ncc3c4nc(OC)c(S(=O)(=O)c5ccccc5)cc4ccc32)cc1`, the growth is 85.9% in assay [1]; 95% in assay [2]; 52.7% in assay [3]; 91.3% in assay [4]; 45.5% in assay [5]; 55.8% in assay [6]. The growth was 92% in [7], 77.2% in [8], 43.5% in [9] and 73.4% in assay [10].

Consider `Nc1nc(N)c(N=Nc2c(Br)cc(S(N)(=O)=O)cc2Br)c(N)n1`, for which the growth in assay [1] is 34.5%; in assay [2] it was 106%; in [3], 98.4%; in assay [4] it was 109%; in assay [5], 124%; in assay [6], 108%. Also, the growth is 105% in assay [7], 73.1% in assay [8], 95.1% in [9] and 107% in assay [10].

`COc1cc(/C=C2\C(=O)Nc3ccccc32)cc(OC)c1O`: the growth in assay [1] was -10.3% (active); in assay [2], 46.6%; in [3], 78.5%; in assay [4], 112%; in assay [5] it was 89.1%; in assay [6] it was 93.5%. Also, the growth in [7] was 70.2%; in assay [8], 46.9%; in assay [9], 18.4%; in [10], 19.1%.

`CCCCC(=O)N/N=C/c1cc(I)cc(I)c1O`: the growth in assay [1] was 16.8%; in assay [2], 53%; in assay [3] it was 36.6%; in assay [4], 59.6%; in assay [5], 34.1%; in assay [6], 58.6%. Moreover, the growth in assay [7] was 35.8%; in [8], 18.7%; in assay [9], 76.6%; in [10], 23.9%.

Take `COc1ccc(-c2c3c(N)c4c(nc3nc3c2c(C)nn3-c2ccccc2)CCCCC4)cc1`: the growth in assay [1] was 54.1%; in assay [2], -4.18% (active); in assay [3], 83.2%; in assay [4] it was 86.3%; in assay [5], 67.8%; in assay [6], 85.6%. Also, the growth is 86.7% in assay [7], 72.6% in [8], 101% in assay [9] and 86.9% in assay [10].

Take `O=c1[nH]c(-c2ccccn2)nc2sc3c(c12)CCCCCC3`: the growth was 22.1% in assay [1]; 39.4% in assay [2]; 29.9% in assay [3]; 58.6% in assay [4]; 28% in [5]; 45.2% in assay [6]. The growth in assay [7] is 42.4%; in assay [8], 54.7%; in [9], 69.9%; in assay [10], 24.6%.

As for `O=C(CC(O)c1ccccc1)Nc1ccccn1` (stereo not given), the growth is 86.9% in [1]; 93.8% in assay [2]; 100% in assay [3]; 104% in [4]; 97.1% in [5]; 94% in assay [6]. Besides, the growth in assay [7] is 108%; in assay [8], 108%; in assay [9], 106%; in assay [10], 106%.
